Screen size: about 290,000 compounds; about 2,300 (0.79%) were called active. Many of the other results were omitted from the sample, so actives are more common in it than they were. Unmarked numbers belong to inactive results. No stated cut-off is given here; in the data, active means inhibition above about 22%; inactive means the rest.
Assay: cytotoxicity in IEC-6 intestinal epithelial cells, primary screen, cytotoxicity control for KLF5 inhibitor project, cell-based, luminescence (AID 1825);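 further: 0% = plate median of test compound wells and 100% = cytotoxic reference compound wells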
Conditions: IEC-6 cytotoxicity, luminescence viability; at 5 µM; active compounds read high
For CCOn1c(SC(C)C)nc2ccccc2c1=O, the inhibition was -3.8%.
With COc1cc(OC)cc(C(=O)N[C@H](C(=O)Nc2nc3ccccc3[nH]2)C(C)C)c1 the inhibition was 18.7%.
Compound CCOC(=O)CNc1nc(Cl)nc(Nc2ccc(OC)cc2OC)n1 has an inhibition of 6.5%.
With Cc1ccc(N/C=C/C(=O)c2ccccc2)cc1C the inhibition was 0.5%.
For COc1ccccc1/C=N\Nc1cc(C)nc(-n2nc(C)cc2C)n1, the inhibition was -10.1%.
For C=C(C)Cn1c(C)cc(C)c(S(=O)(=O)c2ccccc2C)c1=O, the inhibition was -2.1%.
O=C(NCc1ccccc1)C(c1ccco1)N(C(=O)c1csnn1)c1ccccc1F (stereo not drawn) showed an inhibition of 0.2%.
In the case of CN(C)c1ccc(/C=N\S(=O)(=O)c2ccccc2)cc1, the inhibition is reported as -2.3%.
With Nc1c(C(=O)NCc2ccccc2)nnn1Cc1cccc(Cl)c1 the inhibition was 24.6% (active).
Compound Cc1nc(Cl)c2oc3ccccc3c2n1 has an inhibition of -5.3%.
For COc1ccc(C2=NOC(C(=O)NCc3ccco3)C2)cc1OC (stereo not drawn), the inhibition was 43.3% (active).
With O=c1oc2ccccc2cc1-c1cn(-c2ccccc2)c(=S)[nH]1 the inhibition was 30.6% (active).
Work on CCOC(=O)c1ccc(NC(=O)c2cccnc2)cc1 yielded an inhibition of -6.9%.
For COc1ccc(/C=C/c2noc(-c3ccccc3OC(C)=O)n2)cc1, the inhibition was -0.4%.
With CN1CCN(c2ccc(NC(=O)c3ccccc3)cc2)CC1 the inhibition was -2.5%.
In the case of CC[n+]1cc(C)ccc1/C=C/c1ccc(N(C)C)cc1, the inhibition is reported as 38.6% (active).
Work on CCOC(=O)c1csc(CCNC(=O)c2oc3c(Cl)cc(C)cc3c2C)n1 yielded an inhibition of -2.4%.
With COc1ccc(CCNc2nc(-c3cccc(NC(C)=O)c3)cs2)cc1OC the inhibition was 2.3%.
For CCOc1ccccc1N1CCN(C(=O)c2ccc3[nH]c(C)c(C)c3c2)CC1, the inhibition was 36.2% (active).
With COc1ccc(Nc2cc(Cl)ccc2C(=O)O)cn1 the inhibition was -1.3%.
With COCCOC(=O)c1[nH]c2c(c1C)C(=O)CC(c1ccc(OC)cc1)C2 (stereo not drawn) the inhibition was 2.6%.
Work on CC(C)c1cc(C(=O)O)n[nH]1 yielded an inhibition of 1.7%.
For Cc1ccc(C2CC(=O)NC(SCC(=O)OCc3ccccc3)=C2C#N)o1 (stereo not drawn), the inhibition was -14.2%.
Cc1ccc(-c2cc(=O)c3ccc(F)cc3[nH]2)cc1 showed an inhibition of -6.3%.
With CN(C)c1nc(=Nc2cccc(Cl)c2)ss1 the inhibition was 56.2% (active).
For O=C(CN1C(=O)C2C3C=CC(C3)C2C1=O)Nc1nc(-c2ccccn2)cs1 (stereo not drawn), the inhibition was 32.2% (active).
Cc1ccccc1NC(=O)c1ccccc1NS(=O)(=O)c1cccc2cccnc12 showed an inhibition of -2.7%.
For Cc1nn(CCCC(=O)NCc2ccccc2Cl)c(=O)c2nccn12, the inhibition was -5.6%.
For COc1ccc(S(=O)(=O)N(CC(=O)N/N=C/c2ccccc2C(=O)O)c2ccccc2OC)cc1, the inhibition was 2.9%.
With Cc1ccc(CNC(=O)C2CC(c3ccccc3[N+](=O)[O-])=NO2)o1 (stereo not drawn) the inhibition was 4.8%.
COc1ccc(C2=Nc3cc(C)ccc3OC2)cc1 showed an inhibition of -0.6%.
Work on Cc1ccccc1-c1nc(C#N)c(NCc2ccco2)o1 yielded an inhibition of -5.6%.
Compound Cc1cc(C)n(-c2nc(C(F)(F)F)nc3ccccc23)n1 has an inhibition of 5.6%.
In the case of CN(C)CCCNC(=O)c1cc(C(=O)Cc2ccc(Cl)cc2)c[nH]1, the inhibition is reported as 2.2%.
In the case of O=C(Cc1cccs1)Nc1ccc([N+](=O)[O-])cc1, the inhibition is reported as -0.5%.
In the case of CSc1nc(N(C)NC(=O)c2cccc(C)c2)c2ccccc2n1, the inhibition is reported as 94.6% (active).
Clc1cccc(N=C2NN=C(c3ccc4c(c3)OCCO4)CS2)c1 showed an inhibition of -1.6%.
COc1ccccc1CCNS(=O)(=O)c1cn(C)nc1C gave an inhibition of -1.7%.
O=C(c1cc2sccc2n1Cc1ccc(F)cc1)N1CCc2ccccc21 showed an inhibition of 1.8%.
For CC(C)c1ccc(Cc2nnc(NCCCO)[nH]c2=O)cc1, the inhibition was 3.6%.
With CC1CCCN(S(=O)(=O)c2ccc(C(=O)Nc3nnc(-c4ccncc4)o3)cc2)C1 (stereo not drawn) the inhibition was -1%.
With CC(C)c1ccc(/C=C2\NC(=O)NC2=O)cc1 the inhibition was -2.7%.
O=C(Cc1ccccc1)Nc1ccc(NC(=O)c2cccnc2)cc1 showed an inhibition of 0.2%.
With Cc1cc(C(=O)NC2CCCc3c2cnn3-c2cccc(C)c2C)c(C)o1 (stereo not drawn) the inhibition was 4.8%.
For COc1ccccc1N1CCN(C(=O)c2cc(=O)c3cc(C)cc(C)c3o2)CC1, the inhibition was 93.6% (active).
In the case of Cc1nc(Nc2ccc3c(c2)OCCO3)c2nnn(Cc3ccccc3Cl)c2n1, the inhibition is reported as 22.2% (active).
COc1ccc(N(C(=O)CNC(=O)c2ccco2)C(C(=O)NCC2CCCO2)c2ccccc2)cc1Cl (stereo not drawn) gave an inhibition of 4.1%.
In the case of COc1ccc(-c2csc(NC3OC(=O)c4ccccc43)n2)cc1 (stereo not drawn), the inhibition is reported as 18.7%.
CC(C)[C@@H](C(=O)O)N(Cc1cccc(CN([C@H](C(=O)O)C(C)C)S(C)(=O)=O)c1)S(C)(=O)=O gave an inhibition of -3.4%.
Work on O=C(N/N=C/c1c[nH]c2ccccc12)c1cc2ccccc2o1 yielded an inhibition of 12.6%.
In the case of COc1cccc2sc(N(CCCN(C)C)C(=O)CCS(=O)(=O)c3ccccc3)nc12, the inhibition is reported as 50% (active).
For CC1(C)C(C=C(Cl)Cl)C1C(=O)N(Cc1ccc(Cl)cc1)C1CCS(=O)(=O)C1 (stereo not drawn), the inhibition was -12.5%.
With CCOCCCNc1nc(-c2ccccc2)nc2ccccc12 the inhibition was -4%.
Cc1ccc(NC(=O)Cn2nnc(C(=O)NCc3ccco3)c2N)c(C)c1 showed an inhibition of -1.1%.
In the case of Cc1cc(C(=O)CCl)c(C)n1CC1COc2ccccc2O1 (stereo not drawn), the inhibition is reported as -0.4%.
CCN(C(=O)C1CCCN(c2nc(-c3ccc(OC)cc3)no2)C1)c1ccc(OC)cc1 (stereo not drawn) showed an inhibition of -1.6%.
With O=C(Nc1ccccc1Cl)/C(Cl)=C(\Cl)S(=O)c1ccccc1 (stereo not drawn) the inhibition was 96.8% (active).
Work on COc1cccc(CNC(=O)CCC2CCCN(C(=O)c3ccc(F)c(Cl)c3)C2)c1 (stereo not drawn) yielded an inhibition of 1.1%.
Compound Cc1ccc(C)c(NC(=O)C2Cc3ccccc3CN2C(=O)OCc2ccccc2)c1 (stereo not drawn) has an inhibition of -6.3%.
Compound O=C(Nc1nc2ccc([N+](=O)[O-])cc2s1)c1ccc(S(=O)(=O)N2CCCc3ccccc32)cc1 has an inhibition of 2.9%.
With S=C(Nc1ccc(Br)cc1)NC1CCN(Cc2ccccc2)CC1 the inhibition was 11.3%.
For Cc1ccc(-n2ncc3c2CC(C)(C)CC3NC(=O)Cc2c(C)noc2C)cc1 (stereo not drawn), the inhibition was 4%.
In the case of Cc1cccc(Nc2nc(-c3ccccc3)cs2)n1, the inhibition is reported as 5.9%.
Work on CC(C)=CCN1CCN(Cc2cc3ccccc3[nH]2)CC1CCO (stereo not drawn) yielded an inhibition of 1.5%.
Work on COc1ccc(Nc2nnc(C)c3ccccc23)cc1 yielded an inhibition of -4%.
With COc1ccccc1Oc1ccc(N/C=C2/CCCC2=O)cc1 the inhibition was -8.7%.
With O=C(Nc1nnc(C2CC2)s1)c1cc(Cl)sc1Cl the inhibition was 0.1%.
For O=C(N/N=C\c1cc2c(cc1Cl)OCO2)c1ccc(Br)s1, the inhibition was 0.3%.
With O=C(NCCOc1cccnc1)c1ccc(OC2CCN(Cc3ccccn3)CC2)cc1 the inhibition was 99.8% (active).
With O=C(Nc1cccnc1Cl)c1cc(-c2ccccc2O)on1 the inhibition was -3.1%.
Compound Cc1cccc(-n2ncc(C#N)c2-n2cccc2)c1 has an inhibition of 1.1%.
Work on Cc1ccc(NS(=O)(=O)c2ccc(F)cc2)nc1 yielded an inhibition of 1.3%.
Compound Cc1cccc(N2C(=O)c3cccnc3C2=O)c1 has an inhibition of 3.1%.
In the case of COc1ccccc1/C=C/C(=O)NC1CC2CCC1C2 (stereo not drawn), the inhibition is reported as 4.4%.
Work on CCOc1ccccc1CNS(=O)(=O)c1cc(-c2cc(C)no2)ccc1C yielded an inhibition of 2.7%.
For O=C(N=C1SC2CS(=O)(=O)CC2N1c1cc(Cl)ccc1Cl)C1CC1 (stereo not drawn), the inhibition was -6.4%.
Work on COc1ccc(/C=N/N(C)C2=NS(=O)(=O)c3ccccc32)cc1OC yielded an inhibition of -2.2%.
For O=C(Cc1ccc([N+](=O)[O-])cc1)Nc1ccc(C(=O)N2CCOCC2)cc1, the inhibition was -2.8%.
Work on Fc1cccc(CSc2nnc3ccc(-c4ccncc4)nn23)c1 yielded an inhibition of -4%.
For O=C(Nc1ccccc1Cl)Nn1cnnc1, the inhibition was 0.2%.
C/C(=N\NC(=O)Cc1ccc(Cl)cc1)c1ccccn1 gave an inhibition of -2.8%.
With CC1C(=O)Nc2ccc(S(=O)(=O)N3CCN(c4ccccc4F)CC3)cc2NC1=O (stereo not drawn) the inhibition was 1.5%.
COCCN1C(=O)C(=O)/C(=C(/O)c2ccc(S(=O)(=O)N3CCOCC3)cc2)C1c1ccc(O)c(OC)c1 (stereo not drawn) showed an inhibition of -5.5%.
For COc1ccc(CS(=O)/C(Cl)=C(/Cl)C(=O)Nc2ccc(OC)nc2)cc1 (stereo not drawn), the inhibition was 102% (active).
With Cc1ccccc1N1CC(C(=O)Nc2nnc(SCCC3OCCO3)s2)CC1=O (stereo not drawn) the inhibition was -3.4%.
With CCN1/C(=C/c2ccc3ccc(C)cc3[n+]2CC)Sc2ccccc21 the inhibition was 33.6% (active).
With CC(C)=C(NC(=O)c1ccccc1)C(=O)N/N=C(\C)c1ccccc1O the inhibition was 4%.
Work on COc1cc(C(=O)OC2CCOC2=O)c([N+](=O)[O-])cc1OC (stereo not drawn) yielded an inhibition of -4%.
With COc1cccc(N2C(=O)CN(Cc3ccccc3)C2=S)c1 the inhibition was 9.4%.
In the case of Cc1cccc(NS(=O)(=O)c2ccc(-c3cnc(C4CC4)o3)cc2)c1, the inhibition is reported as 77.2% (active).
With COc1ccccc1N1CC(C(=O)Nc2nnc(SCC(=O)NCC3CCCO3)s2)CC1=O (stereo not drawn) the inhibition was 5.1%.
Cn1c(=O)cc(OCC(=O)N2CCN(c3ccccc3F)CC2)c2ccccc21 showed an inhibition of -5.1%.
Work on CC(=O)N(c1ccc2oc(=O)sc2c1)S(=O)(=O)c1ccc(C)cc1 yielded an inhibition of -2.8%.
For O=C(NC(Nc1nc2ccc([N+](=O)[O-])cc2s1)(C(F)(F)F)C(F)(F)F)c1ccccc1, the inhibition was 28% (active).
For CCOc1ncccc1C(=O)NCCc1ccc(OC)cc1, the inhibition was 22% (active).
In the case of Cc1cc(C)nc(S/C=C/C(=O)c2ccccc2)n1, the inhibition is reported as 31.5% (active).
Work on COc1ccc(CC(=O)N/N=C(\C)c2ccccn2)cc1 yielded an inhibition of 2%.
In the case of CC[C@H]1CN2CCc3cc(OC)c(OC)cc3[C@@H]2C[C@@H]1C[C@H]1NCCc2cc(OC)c(OC)cc21, the inhibition is reported as 98.9% (active).
